Out of some 290,000 compounds screened, about 27,000 (9.3%) were called active. Cut-off read from the data, not from the text of the source: active = inhibition mostly above about 28% (no sharp cut-off); inactive = mostly below about 43%. The full list was thinned out, with actives kept by preference.

Broadly, the inhibition is the change of the read-out against control, counted positive when it falls.

A short description of this assay: A qHTS for Small Molecule Inhibitors of Shiga Toxin. Note: 0% is about no effect. Particulars: Vero cells, Shiga toxin protein synthesis inhibition reporter; at 38.7 µM, hits give high values. (Quantitative high-throughput screening tests each substance at several concentrations.)
In the case of `COc1ccc(-c2cc(C(=O)n3cnc4ccccc43)c3ccccc3n2)cc1`, the inhibition was 6.77% (inactive). Take `COc1ccc(CCOC(=O)CNC(=O)c2ccc(Cl)cc2Cl)cc1`: the inhibition is 7.31% (inactive). Next, `COCC(C)n1c(C)cc(C(=O)COc2ccc(C)nc2[N+](=O)[O-])c1C` (stereo not drawn): 27% (inactive). Turning to `CC(=O)NC(CC(=O)Nc1nc(-c2ccccc2)c(C(C)=O)s1)c1ccccc1` (stereo not drawn), the inhibition was -5.9% (inactive). Next, `O=C(NCc1ccc2c(c1)OCO2)c1ccc(Cl)s1`: 50.7% (inactive). In the case of `Cc1cc(C)c2c3c(sc2n1)C(c1ccccc1)C(C#N)=C(N)O3` (stereo not drawn) it was 16.2% (inactive); in that of `COc1ccc2oc(=N)c(C(=O)Nc3ccc(Br)cc3)cc2c1`, 14.3% (inactive); in that of `CC1(C)Oc2ccc3ccc(=O)oc3c2/C(=N/O)C1=O`, -11.1% (inactive). Consider `O=c1[nH]c(CSc2ccccc2)nc2c1oc1ccccc12`, for which the inhibition is 12.7% (inactive). In the case of `O=C(c1ccc(Oc2ccc(Cl)cc2)c([N+](=O)[O-])c1)N1CCCC1` it was -5.51% (inactive). Next, `COc1ccc(-c2n[nH]c3c2CN(C(=O)c2ccc(F)cc2)CC3)cc1`: -7.56% (inactive); `CCn1c2ccccc2c2cc(NC(=O)C/C(C)=N/NC(=O)c3ccccc3N)ccc21`: 131% (active); `CC(C)[C@H](NC(=O)N1CC(=O)Nc2ccccc21)C(=O)N[C@@H](Cc1c[nH]c2ccccc12)C(=O)O`: -8.09% (inactive). Next, `CCC(=O)Nc1nc(C)c(C(=O)Nc2cccc(Cl)c2)s1`: 12.8% (inactive). Turning to `O=C(CCc1ccccc1)NNC(=O)COc1ccc(Cl)cc1`, the inhibition was -14.5% (inactive). In the case of `COc1cc(/C=C(\C#N)c2nc3c(s2)CC(C)CC3)ccc1O` (stereo not drawn) it was 62.8% (active); in that of `O=C(CC1C(=O)NCCN1CC(c1ccccc1)c1ccccc1)NCC1CCOCC1` (stereo not drawn), 16.2% (inactive).

With `CCn1c(CC(=O)Nc2ccccc2C)nnc1SCC(=O)NC1=NCCS1`, the inhibition was 2.84% (inactive). In the case of `O=C(CSc1nnc(-c2c[nH]c3ccccc23)o1)c1ccccc1` it was 22.5% (active); in that of `CCN(CC)C(=O)CSc1ncnc2c1cnn2-c1ccccc1`, 66.2% (active); in that of `COc1ccc(/C(C)=N\NC(=O)c2ccc(-c3ccccc3)cc2)c(F)c1`, 2.19% (inactive).

Regarding `Cc1nc(Nc2ccc3c(c2)OCCO3)c2nnn(Cc3ccccc3Cl)c2n1`, the inhibition is 153% (active). In the case of `CCOC(=O)c1cc(OC(=O)c2ccccc2Cl)n(-c2ccccc2)n1` it was 35.8% (inactive); in that of `CN(C)c1ccnc(Nc2ccc(F)cc2)c1C#N`, 7.86% (inactive).

For the compound `c1ccc(-c2noc(-c3cccs3)n2)nc1`, the inhibition is 15% (inactive). In the case of `Cc1ccc(C(=O)Nc2ccc(C)c(S(=O)(=O)N(C)C)c2)s1` it was 64.1% (active). Consider `O=C(Nc1nnc(C2CC2)s1)c1cc(Cl)sc1Cl`, for which the inhibition was 48% (active).

On to `COCCCNC(=O)/C(C#N)=C/c1c(N2CCCCCC2)nc2ccccn2c1=O`, for which the inhibition was -3.53% (inactive). On to `O=S(=O)(Cc1cc(Cl)nc(-c2cccnc2)n1)c1ccccc1`, for which the inhibition was 40.3% (inactive). Next, `CCCCOc1ccc(CSC(=N)N)cc1[N+](=O)[O-]`: -5.85% (inactive); `COc1ccc(OCc2ccc(-c3nc4ccccc4c(=O)n3N)o2)cc1`: 129% (active); `CCOC(=O)c1sc(=NC(=O)c2ccc(Br)cc2)n(C)c1C`: -5.35% (inactive). In the case of `COc1ccc(C2=NN(C(=O)CCC(=O)O)C(c3cccs3)C2)cc1OC` (stereo not drawn) it was -6.96% (inactive); in that of `O=C(Cn1c(=O)sc2ccccc21)Nc1nc2c(s1)CCCC2`, 22.4% (inactive). Next, `COc1ccccc1NC(=O)C(C)OC(=O)CC1CCCC1` (stereo not drawn): -16.1% (inactive); `Cc1ccc(N/N=C2\COC(C)(C)CC2=O)cc1`: 101% (active). With `COc1ccc(C(=O)/C=C/c2ccc(OC3CSC3)cc2)cc1`, the inhibition was 2.97% (inactive).

`O=c1c2c(nc3nc[nH]n13)CCC2`: the inhibition was 11.8% (inactive). Next, `COc1ccc(S(=O)(=O)N2CCOC2CNC(=O)C(=O)NCc2ccc(F)cc2)cc1` (stereo not drawn): -3.23% (inactive); `O=C(COC(=O)c1ccc2c(c1)OCCO2)NCc1ccccc1`: 19.3% (inactive); `O=C(Nc1ccc(Br)cn1)c1ccc([N+](=O)[O-])o1`: 50.9% (active). In the case of `COC(=O)c1ccccc1NC(=O)c1ccc(C#N)cc1` it was 8.5% (inactive). Next, `CCOc1ccc2c(c1)c(=O)c(S(=O)(=O)c1ccc(C)cc1)cn2CC`: -4.36% (inactive). With `CCOC(CNC(=O)C(=O)NCC(c1ccco1)N1CCN(c2ccc(OC)cc2)CC1)OCC` (stereo not drawn), the inhibition is 14.3% (inactive). Next, `S=c1[nH]nc(-c2cc(-c3ccccc3)n[nH]2)n1/N=C/c1c2ccccc2cc2ccccc12`: -4.79% (inactive). `COc1cc(C)c(C)cc1S(=O)(=O)N1CCCc2ccccc21`: the inhibition is 16.5% (inactive). Next, `COc1ccc(C(C(=O)NC2CCCCC2)N(C(=O)c2snc(C(N)=O)c2N)c2ccccc2OC)cc1` (stereo not drawn): -17.5% (inactive). Take `Cc1ccc(-c2cc(N)on2)cc1`: the inhibition is 108% (active). In the case of `COc1ccccc1N1CCN(C(=O)c2ccc(NC3=NC4CS(=O)(=O)CC4S3)cc2)CC1` (stereo not drawn) it was -1.81% (inactive).

As to `Cc1ccc2nc(N(CCN(C)C)C(=O)C3=COCCO3)sc2c1`, the inhibition is 6.59% (inactive). Next, `Cc1cccc(NC(=O)NC2(C)CCS(=O)(=O)C2)c1` (stereo not drawn): 11.8% (inactive).

With `Cc1[nH]c2ccccc2c1C(=O)COC(=O)c1c(-c2ccccc2)noc1C`, the inhibition is -2.62% (inactive). Next, `O=C(CSc1nc2ccccc2[nH]1)N/N=C/C=C\c1ccccc1[N+](=O)[O-]`: 30.8% (inactive); `COC(=O)c1ccc(CNC(=O)C2CCC(=O)N(Cc3ccccn3)C2)cc1` (stereo not drawn): -9.5% (inactive). In the case of `O=C(/C=C/Sc1ncn[nH]1)c1ccc(Cl)cc1` it was 32.3% (active).

`COc1ccc(CNC(=O)C(C)n2nc(C)c3c(C)n(-c4ccccc4)nc3c2=O)c(OC)c1` (stereo not drawn): the inhibition was -6.6% (inactive). In the case of `Cc1ccc(S(=O)(=O)Nc2nc(C)cc(N/N=C/c3ccc(O)cc3)n2)cc1` it was 9.39% (inactive); in that of `COc1ccc(/C=C/c2c(-c3cccc(C)c3)oc3ccc(-c4ccc5c(c4)OCO5)cc23)cc1`, -4.7% (inactive). In the case of `COC(=O)c1ccc(N2CCOCC2)c(NC(=O)c2ccc(Br)o2)c1` it was 31.4% (inactive); in that of `Cc1ccc2c(CC(=O)NCc3cccs3)coc2c1`, 77.5% (active); in that of `COc1ccccc1N=C(C)C1=C(O)COC1=O`, -4.84% (inactive). For the compound `C=CCn1c(SCc2c(C)noc2C)nc2sc3c(c2c1=O)CCC(C)C3` (stereo not drawn), the inhibition is -12.7% (inactive).

As to `CCOC(=O)c1[nH]c2c(c1-c1ccccc1)C(=O)CC(c1ccc(Cl)cc1)C2` (stereo not drawn), the inhibition is -7.73% (inactive). In the case of `CC(CCc1ccccc1)NC(=O)c1ccc(Br)o1` (stereo not drawn), the inhibition is 0.792% (inactive).

As for `COc1ccc(-c2csc(NC(=O)COC(=O)c3ccc(Br)o3)n2)cc1`, the inhibition was 92.3% (active). Turning to `CN(C)c1ccc(/C=C/C(=O)c2ccc(C(C)(C)C)cc2)cc1[N+](=O)[O-]`, the inhibition is 27.8% (inactive).

`COc1ccc(/C=N/S(=O)(=O)c2ccccc2)cc1OC`: the inhibition was -10.1% (inactive). With `Cc1ccc(C2=Nc3c(ccc4ccccc34)C(c3ccncc3)=NN2)cc1`, the inhibition was 5.77% (inactive).

The record behind these values is PubChem BioAssay AID2315 (National Center for Advancing Translational Sciences (NCATS), 2010).
